A selection: hits, their analogues and other compounds. The true share with any hit is near 21%.
Pf growth 96h = P. falciparum growth inhibition at 96 hour, primary screen for plastid delayed-death inhibitors. P. falciparum luciferase reporter growth, 96 h. Potency, µM (titrated, usually from 28.7 µM), hits mostly inhibitors. 320,000 tested, 6.9% active
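Infected RBCs, 2% Hct / 0.05% parasitemia final; luciferase-reporter P. falciparum; cpd 96 h, 37 C, 5% CO2; luciferase detection reagent; luminescence.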
Pf growth 48h = P. falciparum growth inhibition at 48 hours (one generation) | P. falciparum luciferase growth in erythrocytes, 48 h | Potency, µM (top dose mostly 28.7 µM), hits mostly inhibitors | 310,000 tested, 5.9% active | AID 504832
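Firefly luciferase activity from engineered P. falciparum reports growth; inhibitors lower the luminescent signal. Cultures contained 2% hematocrit erythrocytes at 0.1% final parasitemia.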
Shiga toxin inh = inhibitors of Shiga toxin in Vero cells. 290,000 tested, 9.2% active. AID 2315. Vero cells, Shiga toxin protein synthesis inhibition reporter. inhibition, % at 38.7 µM; in the data active = inhibition mostly above about 28%, no sharp cut-off; inactive = mostly below about 43%
Cycloheximide cs = counter-screen hit for Shiga toxin inhibitors, cycloheximide. AID 2314. 300,000 tested, 12% active. cell reporter, cycloheximide protein synthesis inhibition counterscreen. max response, %; in the data active = max response mostly above about 13%, no sharp cut-off; inactive = mostly below about 14%; also: read at 38.3 µM for the half of the compounds with a filed dose
FBPA Giardia inh = blocks Giardia fructose-bisphosphate aldolase activity | A8B2U2 | purified Giardia FBPA | Potency, µM (doses to about 59.6 µM), actives largely listed as inhibitors | 290,000 tested, 0.71% active; also: nearly all actives have a fitted effect of over 55% in size
Target sequence (A8B2U2 whole entry, looked up): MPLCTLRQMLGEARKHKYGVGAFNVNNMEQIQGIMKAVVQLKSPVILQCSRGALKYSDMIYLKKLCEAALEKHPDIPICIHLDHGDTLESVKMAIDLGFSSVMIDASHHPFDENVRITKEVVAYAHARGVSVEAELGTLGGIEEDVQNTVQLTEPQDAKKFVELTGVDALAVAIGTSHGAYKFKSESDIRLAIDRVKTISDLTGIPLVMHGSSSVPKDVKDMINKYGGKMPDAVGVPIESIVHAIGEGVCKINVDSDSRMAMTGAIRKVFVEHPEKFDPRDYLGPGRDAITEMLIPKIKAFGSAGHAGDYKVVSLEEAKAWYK
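40 nM FBPA preincubated 10 min at RT with compound (up to 57.5 uM final), then substrate plus GAPDH/TPI/NAD/arsenate coupling and diaphorase/resazurin added. Fluorescence read after 20 min at RT, 525/598 nm.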
NS1 function inh = influenza NS1 inhibition; Potency, µM (doses to about 46.1 µM); 270,000 tested, 0.4% active; AID 2326; calls by dose curve; also: actives are rising curves; nearly all actives have a fitted effect of over 50% in size
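OD600 was taken as the measure of yeast growth restored by compound in an NS1-expressing S. cerevisiae strain. Cells had been washed out of glucose medium and diluted 1:100 into galactose -URA medium, pH 6.0.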
Numbers stand for hits; [ ] = dose if it differs, or a comment. Unless noted, calls follow the shape of the dose curve; as a rule, active = well fitted curve in the direction sought with a large enough effect; inconclusive = small, poorly fitted or top-dose-only effect, or another doubt; inactive = no such curve, though single readings can be large; an effect the other way counts as inactive or inconclusive.

Results for CCOC(=O)C1CCCN(C(=O)c2ccccc2NC(=O)C2=C(C)OCCS2)C1 (stereo not given) ?
Pf growth 96h: 4.15µM; Pf growth 48h: inconclusive; Shiga toxin inh: inactive; Cycloheximide cs: inactive; FBPA Giardia inh: inactive; NS1 function inh: inactive

How did COc1ccccc1NC(=O)NCc1ccc2c(c1)OCO2 do in these assays?
Pf growth 96h: 14.7µM; Pf growth 48h: inactive; Shiga toxin inh: inactive; Cycloheximide cs: 11.5; FBPA Giardia inh: inactive; NS1 function inh: inactive

Results for Cc1nnc(C)n1N ?
Pf growth 96h: inactive; Pf growth 48h: inactive; Shiga toxin inh: inactive; Cycloheximide cs: inactive; FBPA Giardia inh: inactive

What do the screens show for `COc1ccc(C(CNC(=O)C(CCSC)NC(=O)c2ccccc2Cl)N2CCCCC2)cc1` (stereo not given)?
Pf growth 96h: inconclusive; Pf growth 48h: 7.4µM

Results for CSc1ccc(CCNC(=O)CCc2nnc3ccc(N4CCCC4)nn23)cc1 ?
Pf growth 96h: 9.3µM; Pf growth 48h: inconclusive; Shiga toxin inh: inactive; Cycloheximide cs: inactive; FBPA Giardia inh: inactive; NS1 function inh: inactive

Results for Cc1ccc(Cn2ncc3c4sc(C)cc4n(C)c3c2=O)cc1 ?
Shiga toxin inh: inactive; Cycloheximide cs: inactive

Results for O=C(c1ccccc1)c1coc2ccc(O)c(CN3CCOCC3)c12 ?
Pf growth 96h: inactive; Pf growth 48h: inconclusive; Shiga toxin inh: inactive; Cycloheximide cs: inactive; FBPA Giardia inh: inactive; NS1 function inh: inactive

Results for CC(=O)Nc1cc(NC(C)=O)cc(C(=O)OCC(=O)Nc2ccc(S(=O)(=O)NC3=NCCCCC3)cc2)c1 ?
Pf growth 96h: inactive; Pf growth 48h: inactive; Shiga toxin inh: inactive; Cycloheximide cs: inactive; NS1 function inh: inactive

Results for C(=N\n1cnnc1)/c1ccccn1 ?
Pf growth 48h: inactive; Shiga toxin inh: inactive; Cycloheximide cs: inactive; FBPA Giardia inh: inactive; NS1 function inh: inactive

Results for CCC1=C2CC[C@H]3C(=O)N(CC)C(=O)[C@H]3[C@H]2[C@@]2(Cc3ccccc3)C(=NCC3CC3)OC(=O)N2C1=O ?
FBPA Giardia inh: inactive

Results for CC(C)(C)N=C1NN=C(c2ccc(Cl)cc2)CS1 ?
Pf growth 96h: inactive; Pf growth 48h: inactive; Shiga toxin inh: 91; Cycloheximide cs: 70; FBPA Giardia inh: inactive; NS1 function inh: inactive

Results for COc1ccc(C2=Nn3c(nnc3-c3cc(OC)ccc3OC)SC2)cc1 ?
Shiga toxin inh: inactive; Cycloheximide cs: inactive; FBPA Giardia inh: inactive

Results for C#CCOCCOCCOCCNc1nc(N2CCN(C(=O)[C@H](CCCCN)n3cc([C@@H](N)CC(C)C)nn3)CC2)nc(N2CCN(C(=O)[C@H](CCCCN)n3cc([C@@H](N)CC(C)C)nn3)CC2)n1 ?
Pf growth 96h: inactive; Pf growth 48h: inactive; Shiga toxin inh: inactive; Cycloheximide cs: inactive; FBPA Giardia inh: inactive; NS1 function inh: inactive

What do the screens show for `O=C(CNc1ccc2ccccc2c1)N/N=C/C=C/c1cccc([N+](=O)[O-])c1`?
Pf growth 96h: inconclusive; Pf growth 48h: inactive; Shiga toxin inh: inactive; Cycloheximide cs: inactive; FBPA Giardia inh: inactive; NS1 function inh: inactive

Results for CC(C)C[C@H](NC(=O)c1nc[nH]c1C(=O)NC1CCN(C(=O)OC(C)(C)C)CC1)C(=O)OCc1ccccc1 ?
Pf growth 96h: 11.7µM; Pf growth 48h: inconclusive; Shiga toxin inh: inactive; Cycloheximide cs: inactive; FBPA Giardia inh: inconclusive; NS1 function inh: inconclusive

Results for O=C(Nc1cccc2ccccc12)c1cccc([N+](=O)[O-])c1 ?
Pf growth 96h: inactive; Pf growth 48h: inactive; Shiga toxin inh: inactive; Cycloheximide cs: inactive; FBPA Giardia inh: inactive; NS1 function inh: inactive

Results for CN(C)c1ccc(NC(=O)c2ccc3nsnc3c2)cc1 ?
Pf growth 96h: inactive; Pf growth 48h: inactive; Shiga toxin inh: 160; Cycloheximide cs: 46; FBPA Giardia inh: inactive; NS1 function inh: inconclusive

Results for CCOc1ccccc1Nc1nnc(SCC(=O)Nc2ccc3[nH]c(=O)[nH]c3c2)s1 ?
Pf growth 96h: inconclusive; Pf growth 48h: inactive; Shiga toxin inh: inactive; Cycloheximide cs: inactive; FBPA Giardia inh: inactive; NS1 function inh: inactive

How did CCN(CC)CCNC(=O)c1c(O)c2ccccc2n(Cc2ccccc2)c1=O do in these assays?
Pf growth 96h: 4.1µM; Pf growth 48h: 12µM; Shiga toxin inh: inactive; Cycloheximide cs: inactive; FBPA Giardia inh: inactive; NS1 function inh: inactive

What do the screens show for `Cc1nc(N)sc1-c1csc(Nc2ccc(Cl)cn2)n1`?
Pf growth 96h: inactive; Pf growth 48h: inactive; Shiga toxin inh: 48; Cycloheximide cs: 24; FBPA Giardia inh: inconclusive; NS1 function inh: inactive

What do the screens show for `CCOC(=O)c1ccc(NC(=O)CSc2nnc(CNc3ccc(OC)cc3)n2C)cc1`?
Pf growth 96h: inactive[5.75 µM]; Pf growth 48h: 6.6µM; Shiga toxin inh: inactive; Cycloheximide cs: inactive; FBPA Giardia inh: inconclusive; NS1 function inh: inactive

Results for Cc1nc(NC(=O)C(Cl)Cl)sc1C(=O)N(C)C ?
Pf growth 96h: inactive; Pf growth 48h: inactive; Shiga toxin inh: inactive; Cycloheximide cs: inactive; FBPA Giardia inh: inactive; NS1 function inh: inactive

How did CNC(=S)N(CCc1c(C)[nH]c2ccccc12)Cc1cccnc1 do in these assays?
Pf growth 96h: inconclusive; Pf growth 48h: inconclusive; Shiga toxin inh: inactive; Cycloheximide cs: inactive; FBPA Giardia inh: inactive; NS1 function inh: inactive

Results for CC(=O)c1cccc(NC(=O)NC2CCCc3ccccc32)c1 (stereo not given) ?
Pf growth 96h: inconclusive; Pf growth 48h: inactive; Shiga toxin inh: inactive; Cycloheximide cs: inactive; FBPA Giardia inh: inactive; NS1 function inh: inactive

What do the screens show for `Cc1nc(NC(=O)CSc2ccccc2N)sc1C`?
Pf growth 96h: inactive; Pf growth 48h: inactive; Shiga toxin inh: inactive; Cycloheximide cs: 25.1; FBPA Giardia inh: inactive; NS1 function inh: inactive

What do the screens show for `CN(CC(=O)Nc1ccc(F)cc1)C(=O)COc1ccccc1Cc1ccccc1`?
Pf growth 96h: 5.2µM; Pf growth 48h: inconclusive

How did Cc1ccc2c(c1)S/C(=C/c1ccc[n+](C)c1)N2CCO do in these assays?
Pf growth 96h: inactive; Pf growth 48h: inconclusive; Shiga toxin inh: inactive; Cycloheximide cs: inactive; FBPA Giardia inh: inactive

What do the screens show for `Cc1cccc(C)c1OCC(O)Cn1c2ccccc2c2ccccc21` (stereo not given)?
Pf growth 96h: inactive; Pf growth 48h: 10µM; Shiga toxin inh: inactive; Cycloheximide cs: inactive; FBPA Giardia inh: inactive; NS1 function inh: inactive

Results for ClC(Cl)(Cl)c1nc(N/N=C/c2ccncc2)c2ccccc2n1 ?
Pf growth 96h: inconclusive; Pf growth 48h: 2.33µM; Shiga toxin inh: inactive; Cycloheximide cs: inactive; FBPA Giardia inh: inactive

How did COc1ccc(OCC(O)CNS(=O)(=O)c2cccs2)cc1 (stereo not given) do in these assays?
Pf growth 96h: inactive; Pf growth 48h: inactive; Shiga toxin inh: inactive; Cycloheximide cs: inactive; FBPA Giardia inh: inactive; NS1 function inh: inactive
